Source: PubChem BioAssay AID1159580 (chemical genetic matrix, 2015)
About 2,000 (36%) of roughly 5,500 compounds were called active. Another 18% or so got no clear call; they are omitted. No stated cut-off is given here; in the data, active means normalized growth mostly below about 0.91 (no sharp cut-off); inconclusive means no clear call, values can overlap the other calls; inactive means mostly above about 0.92. Some of the results follow.

Assay: chemical genetic growth profiling, strain panel (AID 1159580);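 further: tested at 20 µM; growth read once vehicle control cultures reached saturation at 30 °C; 1 = growth at the plate median or of vehicle wells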
Conditions: growth OD

Measured: normalized growth

CC(=O)CC1CCCCN1 (configuration not stated)
inactive: S. cerevisiae deletion strains, locus YJR075W, strain HOC1, stronger effect = lower value 1.01 | S. cerevisiae deletion strains, locus YKL009W, strain mrt4, stronger effect = lower value 0.996 | S. cerevisiae deletion strains, locus YKL068W, stronger effect = lower value 1 | S. cerevisiae deletion strains, locus YKL085W, strain MDH1 (second series), stronger effect = lower value 0.983 | S. cerevisiae deletion strains, locus YKL085W, strain MDH1, stronger effect = lower value 0.983 | S. cerevisiae deletion strains, locus YKL160W, strain elf1, stronger effect = lower value 1.02 | S. cerevisiae deletion strains, locus YKL190W, strain CNB1, stronger effect = lower value 1.02 | S. cerevisiae deletion strains, locus YKR001C, strain vps1, stronger effect = lower value 0.994 | S. cerevisiae deletion strains, locus YKR026C, strain gcn3, stronger effect = lower value 1.02 | S. cerevisiae deletion strains, locus YKR091W, strain srl3, stronger effect = lower value 1.02 | S. cerevisiae deletion strains, locus YLL001W, strain dnm1, stronger effect = lower value 1.02 | S. cerevisiae deletion strains, locus YLL026W, stronger effect = lower value 1.02 | S. cerevisiae deletion strains, locus YLL041C, strain sdh2, stronger effect = lower value 1.01 | S. cerevisiae deletion strains, locus YLR027C, strain aat2, stronger effect = lower value 1.03 | S. cerevisiae deletion strains, locus YLR039C, strain RIC1, stronger effect = lower value 1.06 | S. cerevisiae deletion strains, locus YLR058C, strain SHM2, stronger effect = lower value 1.02 | S. cerevisiae deletion strains, locus YLR102C, strain apc9, stronger effect = lower value 0.996 | S. cerevisiae deletion strains, locus YLR113W, strain HOG1, stronger effect = lower value 0.981 | S. cerevisiae deletion strains, locus YLR221C, strain rsa3, stronger effect = lower value 1.03 | S. cerevisiae deletion strains, locus YLR258W, strain gsy2, stronger effect = lower value 1.02 | S. cerevisiae deletion strains, locus YLR262C, strain YPT6 (second series), stronger effect = lower value 1.03 | S. cerevisiae deletion strains, locus YLR262C, strain YPT6, stronger effect = lower value 1.1 | S. cerevisiae deletion strains, locus YLR268W, strain sec22, stronger effect = lower value 0.993 | S. cerevisiae deletion strains, locus YLR320W, strain mms22, stronger effect = lower value 1.04 | S. cerevisiae deletion strains, locus YLR330W, strain CHS5, stronger effect = lower value 1.01 | S. cerevisiae deletion strains, locus YLR342W, strain FKS1 (second series), stronger effect = lower value 0.993 | S. cerevisiae deletion strains, locus YLR342W, strain FKS1, stronger effect = lower value 1.02 | S. cerevisiae deletion strains, locus YLR357W, strain rsc2, stronger effect = lower value 0.995 | S. cerevisiae deletion strains, locus YLR370C, strain arc18, stronger effect = lower value 1.02 | S. cerevisiae deletion strains, locus YLR371W, strain rom2, stronger effect = lower value 0.994 | S. cerevisiae deletion strains, locus YLR384C, strain iki3, stronger effect = lower value 1.01 | S. cerevisiae deletion strains, locus YLR418C, strain cdc73, stronger effect = lower value 1 | S. cerevisiae deletion strains, locus YML016C, strain PPZ1, stronger effect = lower value 1.02 | S. cerevisiae deletion strains, locus YML032C, strain rad52, stronger effect = lower value 0.982 | S. cerevisiae deletion strains, locus YML120C, strain ndi1, stronger effect = lower value 1.02 | S. cerevisiae deletion strains, locus YML124C, strain tub3, stronger effect = lower value 0.995 | S. cerevisiae deletion strains, locus YMR058W, strain fet3, stronger effect = lower value 1.02 | S. cerevisiae deletion strains, locus YMR078C, strain ctf18, stronger effect = lower value 0.99 | S. cerevisiae deletion strains, locus YMR125W, strain sto1, stronger effect = lower value 1 | S. cerevisiae deletion strains, locus YMR129W, stronger effect = lower value 1.01 | S. cerevisiae deletion strains, locus YMR205C, strain PFK2, stronger effect = lower value 1.04 | S. cerevisiae deletion strains, locus YMR223W, strain ubp8, stronger effect = lower value 0.997 | S. cerevisiae deletion strains, locus YMR231W, strain pep5, stronger effect = lower value 1.01 | S. cerevisiae deletion strains, locus YMR263W, strain SAP30, stronger effect = lower value 1.02 | S. cerevisiae deletion strains, locus YMR307W, strain GAS1, stronger effect = lower value 1.08 | S. cerevisiae deletion strains, locus YNL067W, strain RPL9B, stronger effect = lower value 1.02 | S. cerevisiae deletion strains, locus YNL071W, strain lat1, stronger effect = lower value 1.02 | S. cerevisiae deletion strains, locus YNL128W, strain TEP1, stronger effect = lower value 1.01 | S. cerevisiae deletion strains, locus YNL153C, strain GIM3, stronger effect = lower value 1.02 | S. cerevisiae deletion strains, locus YNL183C, strain NPR1, stronger effect = lower value 0.954 | S. cerevisiae deletion strains, locus YNL209W, strain ssb2, stronger effect = lower value 1.02 | S. cerevisiae deletion strains, locus YNL233W, strain BNI4, stronger effect = lower value 1.02 | S. cerevisiae deletion strains, locus YNL248C, strain rpa49, stronger effect = lower value 1.01 | S. cerevisiae deletion strains, locus YNL250W, strain rad50, stronger effect = lower value 0.993 | S. cerevisiae deletion strains, locus YNL271C, strain bni1, stronger effect = lower value 0.993 | S. cerevisiae deletion strains, locus YNL298W, strain CLA4, stronger effect = lower value 0.988 | S. cerevisiae deletion strains, locus YNL307C, strain MCK1, stronger effect = lower value 0.995 | S. cerevisiae deletion strains, locus YNL322C, strain KRE1 (second series), stronger effect = lower value 1.01 | S. cerevisiae deletion strains, locus YNL322C, strain KRE1, stronger effect = lower value 1.01 | S. cerevisiae deletion strains, locus YNR049C, strain mso1, stronger effect = lower value 1.02 | S. cerevisiae deletion strains, locus YNR052C, strain pop2, stronger effect = lower value 0.98 | S. cerevisiae deletion strains, locus YOL006C, strain TOP1, stronger effect = lower value 1.04 | S. cerevisiae deletion strains, locus YOL012C, strain htz1 0.894 | S. cerevisiae deletion strains, locus YOL147C, strain pex11, stronger effect = lower value 0.993 | S. cerevisiae deletion strains, locus YOR001W, strain rrp6, stronger effect = lower value 1 | S. cerevisiae deletion strains, locus YOR061W, strain CKA2, stronger effect = lower value 1.01 | S. cerevisiae deletion strains, locus YOR069W, strain VPS5, stronger effect = lower value 0.999 | S. cerevisiae deletion strains, locus YOR070C, strain gyp1, stronger effect = lower value 1.03 | S. cerevisiae deletion strains, locus YOR080W, strain dia2, stronger effect = lower value 1.02 | S. cerevisiae deletion strains, locus YOR083W, strain WHI5, stronger effect = lower value 1.03 | S. cerevisiae deletion strains, locus YOR106W, strain vam3, stronger effect = lower value 1.01 | S. cerevisiae deletion strains, locus YOR136W, strain idh2, stronger effect = lower value 0.977 | S. cerevisiae deletion strains, locus YOR144C, strain elg1, stronger effect = lower value 1 | S. cerevisiae deletion strains, locus YOR184W, strain ser1, stronger effect = lower value 0.974 | S. cerevisiae deletion strains, locus YOR231W, strain MKK1, stronger effect = lower value 0.983 | S. cerevisiae deletion strains, locus YOR265W, strain rbl2, stronger effect = lower value 1.01 | S. cerevisiae deletion strains, locus YOR270C, strain vph1, stronger effect = lower value 1.05 | S. cerevisiae deletion strains, locus YOR290C, strain snf2, stronger effect = lower value 1 | S. cerevisiae deletion strains, locus YOR316C, strain cot1, stronger effect = lower value 0.991 | S. cerevisiae deletion strains, locus YPL051W, strain arl3, stronger effect = lower value 1.03 | S. cerevisiae deletion strains, locus YPL055C, strain LGE1, stronger effect = lower value 1.04 | S. cerevisiae deletion strains, locus YPL078C, strain atp4, stronger effect = lower value 1.02 | S. cerevisiae deletion strains, locus YPL106C, strain sse1, stronger effect = lower value 1 | S. cerevisiae deletion strains, locus YPL240C, strain hsp82, stronger effect = lower value 1.01 | S. cerevisiae deletion strains, locus YPL241C, strain CIN2, stronger effect = lower value 0.995 | S. cerevisiae deletion strains, locus YPL256C, strain CLN2, stronger effect = lower value 0.967 | S. cerevisiae deletion strains, locus YPR119W, strain clb2, stronger effect = lower value 0.993 | S. cerevisiae deletion strains, locus YPR141C, strain kar3, stronger effect = lower value 0.99 | S. cerevisiae deletion strains, locus YPR163C, strain tif3, stronger effect = lower value 0.993 | S. cerevisiae deletion strains, locus YPR167C, strain met16, stronger effect = lower value 0.987 | S. cerevisiae deletion strains, strain wtn01, stronger effect = lower value 1 | S. cerevisiae strains, strain wild type, stronger effect = lower value 1.02
